Only a selection was taken, and hits are over-represented in it overall.
Dicer processing: inhibitors of Dicer pre-microRNA processing, primary screen, biochemical, cat-ELCCA, chemiluminescence | Endoribonuclease Dicer (Homo sapiens), Q9UPY3 | AID 1347074, 2019 | 47,000 tested, 6% active | z-score at 25 µM | cat-ELCCA pre-miR-21 Dicer processing; active compounds read high; in the data active = z-score above about 3, passing the limit was not always enough;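 note: plate controls were vehicle for no effect and no enzyme for full effect; higher signal means more uncleaved substrate so more Dicer inhibition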
* marks the source's active call; other numbers are inactive results.

SMILES	Dicer processing
CC(C)C1Oc2ccccc2C2CC(c3ccccc3O)=NN21 (configuration not stated)	5.6*
COc1ccc(Oc2ccc([N+](=O)[O-])cc2C(=O)O/N=C(\N)c2ccc(C(F)(F)F)cc2)cc1	-0.47
CCC(C(=O)NNC(=O)c1ccc(N(C)C)cc1)c1ccccc1 (configuration not stated)	0.09
COc1ccc(-c2csc(Nc3ccccc3)[n+]2C)cc1	2.4
CCOc1ccc(S(=O)(=O)Nc2ccccn2)c(C)c1C	1.1
CCCCN1C(=O)C(O)(CC(=O)c2c(C)n[nH]c2C)c2cc(Br)ccc21 (configuration not stated)	2.1
CCCCNC(=O)c1nn2c(c1Cl)NC(c1cccs1)CC2C(F)(F)F (configuration not stated)	2.2
COCCOC(=O)C1=C(C)NC2=C(C(=O)CC(C)(C)C2)C1c1ccc(OC)c(Br)c1 (configuration not stated)	1.3
Cn1c(=O)n(CC(=O)O)c(=O)c2c1nc1n2CCN1c1ccc(Cl)cc1	3.4*
Cc1cccc(NC(=S)NNC(=O)NNC(=S)Nc2cccc(C)c2)c1	1.6
Cc1cc(Cl)ccc1OCC(=O)Nc1sc2c(c1C(N)=O)CCC2	0.06
COC(=O)c1ccc(Oc2nc(NC(C)(C)C)nc(N(C)C)n2)cc1	1.2
N/C(=N/OC(=O)Nc1ccc(Cl)cc1)c1csc([N+](=O)[O-])c1	5*
CC1CCc2c(sc3[nH]c(=O)n(-c4cccc(Cl)c4)c(=O)c23)C1 (configuration not stated)	0.48
O=C(CSc1nc2sc3c(c2c(=O)[nH]1)CCCC3)N1CCCCC1	-0.27
O=C(Nc1cccnc1Sc1ccc(Cl)cc1)c1ccccc1Cl	0.16
O=[N+]([O-])c1ccc(N/N=C2\CCSc3ccc(Cl)cc32)cc1	0.41
CCOc1ccc(S(=O)(=O)n2cc(C)nc2CC)cc1	0.96
O=C(Nc1ccncc1)C1c2ccccc2Oc2ccccc21	-1.1
O=C(O)CCC1CCCCCCCCCC(CCC(=O)O)C1=O (configuration not stated)	-1.1
COc1ccc(/C=C/c2nc(-c3ccc(C)cc3)no2)cc1OC	3.8*
Cc1ccn2cc(-c3cccc(S(=O)(=O)N4CCOCC4)c3)nc2c1	-0.79
CCSc1sc(C(=O)OC)c2c1/C(=N/O)CC(C)(C)C2	2.5
COc1ccc(/C(O)=C2/C(=O)C(=O)N(c3cccc(C(=O)O)c3)C2c2ccccc2)cc1 (configuration not stated)	-3.1
COc1cccc(C2Nc3nonc3NC3=C2C(=O)CC(C)(C)C3)c1 (configuration not stated)	-1.4
SMILES	Dicer processing
CCCOC(=O)C1=C(C)NC2=C(C(=O)CC(C)(C)C2)C1c1cc(Cl)c(O)c(OC)c1 (configuration not stated)	-0.03
COc1ccc(OC)c(C(=O)c2oc3ccc(OC)cc3c2N)c1	-0.97
Cc1cccc(C(=O)Nc2nc3ccc(C)cc3c(=O)[nH]2)c1	-1.5
O=C(Nc1ccc2ccccc2n1)c1cccs1	-0.6
O=C(c1nc2ncccn2n1)N1CCc2ccccc2C1	2
O=C(O)c1nnc(Cl)c2ccccc12	0.53
COc1ccc(OC(=O)c2cc3ccccc3o2)cc1	4.7*
O=S(=O)(Nc1cccnc1Oc1ccc(Cl)cc1)c1ccc(Cl)cc1	-0.24
COc1cc(C2/C(=C(/O)c3ccc(Cl)cc3)C(=O)C(=O)N2CC(C)C)ccc1O (configuration not stated)	-1.2
CC(C)(C)c1ccc(-c2cc(NS(=O)(=O)c3ccc(Cl)cc3)n[nH]2)cc1	-7.5
COc1cc(C2Nc3cccc4cccc(c34)N2)ccc1OCc1ccccc1	2.9
Cc1ccc(CNCCN2CCOCC2)s1	-1.3
c1ccc(CNc2nc3ccccc3n2CCN2CCCCC2)nc1	3.5*
CN(C)c1ccc(C(O)C(=O)c2cccs2)cc1 (configuration not stated)	0.15
Cc1cc(Cl)ccc1OCC1NCCS1 (configuration not stated)	-1.2
CCCc1cc(C(=O)Nc2ccc(N(CC)CC)cc2)nn1-c1ccccc1	4.4*
O=C(COc1ccc(F)cc1)N(Cc1cccs1)C1CCS(=O)(=O)C1 (configuration not stated)	1.4
Oc1ccccc1N=Nc1c(O)ccc2ccccc12	10
O=S1(=O)CC(O)C(S(=O)(=O)Cc2ccc(Cl)cc2)C1 (configuration not stated)	0.55
O=S(=O)(CCS(=O)(=O)c1cccs1)c1ccc(Cl)cc1	-0.66
COc1ccc(C2C3=C(CC(C)(C)CC3=O)Nc3nc(N)[nH]c(=O)c32)cc1 (configuration not stated)	-1
COc1ccc(-c2cc(-c3ccc(OC)cc3)c3c(=O)n(C)c(=O)n(C)c3n2)cc1	3.4*
O=C(NC(=O)c1ccccc1Cl)c1ccccc1O	0.32
Brc1ccc2c(c1)C1CC(c3ccccc3)=NN1C(c1cccnc1)O2 (configuration not stated)	1
O=C(c1cc(-c2ccc3c(c2)OCO3)nc2ccccc12)N1CCN(Cc2ccc3c(c2)OCO3)CC1	1.4
SMILES	Dicer processing
COC(=O)c1c(N)oc2c(-c3ccc(C)cc3)c3c(C(=O)OC)c(N)oc3cc12	3.8*
COc1ccc(NC2CC(=O)N(c3cccc4ccccc34)C2=O)cc1 (configuration not stated)	-0.63
COc1ccc(C2C(=O)c3ccccc3C2=O)cc1OC	1.4
CC(=O)/C(N=Nc1ccc(C(F)(F)F)cc1)=C(\C)O	1.6
COC(=O)c1cc(OC)c(OC)cc1N1C(=O)CC(c2cc(OC)c(OC)c(OC)c2)CC1=O	1.8
Cc1cc(N=Cc2ccccc2O)no1	4.5*
O=c1[nH]c(=O)n(C2O[C@H](CO)[C@@H](O)[C@H]2O)cc1Br (some centres not stated)	1.4
CCOC(=O)c1c(C)n(-c2ccc(N(C)C)cc2)c2ccc(OC)cc12	-4.8
COc1cc(C2Nc3c(C)cccc3-c3cc(C)nn32)ccc1O (configuration not stated)	0.04
CC(C)(C)NC(=S)N/N=C/c1coc2c(Cl)cc(Cl)cc2c1=O	4.8*
Cc1cc(NS(=O)(=O)N2CCCCC2)no1	-0.07
Cc1ccnc(Nc2nc(-c3c(C)nc4cc(C)ccn34)cs2)c1	5.6*
CN(CCOC(=O)c1ccco1)C(C)(C)C	3.4*
Cc1cn2c3ccccc3n(CCN3CCCC3)c2n1	0.49
O=C(O)CCC(Nc1ncnc2ccccc12)C(=O)O (configuration not stated)	1.3
CC1CC(NC(=S)Nc2ccc(I)cc2F)CC(C)(C)C1 (configuration not stated)	1
O=C(CCn1nnc(-c2cccc(Cl)c2Cl)n1)NNC(=S)Nc1ccc(Cl)c(Cl)c1	9.4*
Cc1cc(C)n(-c2ccc(N3CCSCC3)nn2)n1	-0.47
Oc1cc2c(cc1C(c1ccc(C(F)(F)F)cc1)N1CCCCC1)OCO2 (configuration not stated)	3.8*
Cc1ccc(S(=O)(=O)Nc2ccc3ccccc3n2)cc1	-0.27
COc1c(Cl)cc(Cl)c(OC)c1C(=O)NC(=O)Nc1c(C)cc(Br)cc1C	-1.9
CCOC(=O)CC1=Nn2c(nnc2-c2ccc(C)cc2)SC1	0.02
Cc1ccc(C(=O)Nc2nc(-c3ccc(C)c(Cl)c3)c(C)s2)cc1	1.4
CCOC(=O)N/N=C(\C)c1cccc([N+](=O)[O-])c1	-0.86
CC(C)c1nnc(NC(=O)CCCC(=O)O)s1	-1
SMILES	Dicer processing
O=C(O)C(=O)CCc1cccs1	2.5
Cc1ccc(N2C(=O)C3ON(c4ccccc4)C(c4ccccc4O)C3C2=O)cc1 (configuration not stated)	0.87
COc1ccccc1N/C=C(\C#N)S(=O)(=O)c1ccc(Cl)cc1	1.4
Oc1ccc(Cc2nc3ccccc3[nH]2)cc1	0.44
Oc1ccc2ccccc2c1N=Nc1cccc(Cl)c1	3.7
Cc1nc(-c2ccc(S(=O)(=O)NCc3ccco3)s2)cs1	-0.34

Screening data (PubChem)
